The values that follow come from article PMC5540273 (PLoS ONE, 2017).

One experiment deals with T1, MEK2.
T1 construct: gene MAP2K2

Another experiment relates to T2, MINK.
T2 construct: gene MINK1
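Also: kd values determined as follow-up on hits from a single-replicate KINOMEscan panel screen.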

`Cn1c(=O)c(F)c(Nc2ccc(I)cc2F)c2c(=O)n(OC[C@H](O)CO)cnc21`: in the experiment on MEK2, the Kd came to 200 nM.

With `COc1cc2nccc(Nc3cccc(Oc4ccccc4)c3)c2cc1OC.Cl` [GW284543], binding in the experiment with MEK2 was characterised by a dissociation constant (Kd) of 270 nM.

In the case of `O=C(Nc1ccc2c(c1)OCO2)NC1CCN(c2ccnc(NCc3ccc(F)cc3)n2)CC1` [GSK1379859], the Kd in the experiment on MELK is greater than 10000 nM.

With `COc1ccc(CNC(=O)NC2CCN(c3ccnc(Nc4ccc(F)cc4)n3)C2)cc1` (centres unmarked) [GSK1379706], in the experiment on MINK, the Kd was greater than 10000 nM.

On to `Nc1nc(-c2ccccc2F)c(-c2ccnc3ccccc23)s1` [GW560459], for which the Kd with MINK is 1700 nM.

In the case of `Cc1cccc(-c2nc(Nc3ccc4c(cnn4C)c3)c3ccccc3n2)n1` [GW876731], the Kd with MKNK1 was greater than 10000 nM.

Consider `Nc1n[nH]c2ncc(-c3ccccc3)cc12` [SB-517081], for which, in the experiment with MKNK2, binding was characterised by a dissociation constant (Kd) of 260 nM.

For `O=C(Nc1n[nH]c2nc(-c3ccccc3)c(Br)cc12)C1CC1` [SB-708998], in the experiment on MST1R, the Kd is greater than 10000 nM.

Molecule `COc1ccc(-c2cc3c(C)nc(N)nc3n([C@H]3CC[C@H](O)CC3)c2=O)cn1` returned a Kd with MTOR of 4.8 nM.

For the molecule `COc1ccc(-c2cc3c(C)nc(N)nc3n([C@H]3CC[C@H](OCCO)CC3)c2=O)cn1`, the Kd with MTOR is 3.3 nM.

For `COc1cc2ncn(-c3cc(OCc4ccncc4)c(C(N)=O)s3)c2cc1OC` [GSK336313], the Kd in the experiment with MUSK was greater than 10000 nM.

One may read the Kd as a measure of binding affinity in units of concentration.
